# PubChem BioAssay (NCATS)
# Records with an inconclusive call do not appear. Activity calls are given as the source filed them. Calls follow the shape of the dose curve; as a rule, active = well fitted activation curve with a large enough effect; inconclusive = small, poorly fitted or top-dose-only effect; inactive = flat fitted curve, though single readings scatter. Starred links: 1 amine or outer side, 2 acyl side, 3 side chain; linkers in the order of their positions; H or OH if unused. Positions of bridges follow the written chain, without caps; N, C: chain ends. Non-standard residues stand in square brackets, D forms with d. Residues, ends and D or L forms follow the SMILES beside them. ξ: configuration not given here. *: point of attachment. X3 = C[C@@H](Oc1ccc([C@H](N[*:1])C(=O)[*:2])cc1)[C@]1(/C=C\C(=O)[*:3])CO1; d(aIle) = CC[C@H](C)[C@@H](N)C(=O)O; X2 = CC(C)[C@@H](O)C(C)C(=O)*; ξNMeF = CNC(Cc1ccccc1)C(=O)O; ξT = CC(O)C(N)C(=O)O; ξS = NC(CO)C(=O)O
# Assay: HEK293 24hr Apoptosis Induction qHTS against the NCATS CANVASS Library (AID 1347359)
# Settings: HEK293 caspase-3/7 activation, Caspase-Glo luminescence; series mostly up to 46.1 µM
# Source text: Natural products and their derivatives continue to be wellsprings of nascent therapeutic potential. However, many laboratories have limited resources for biological evaluation, leaving their previously isolated or synthesized compounds largely or completely untested. To address this issue, the Canvass library of natural products was assembled (https://tripod.nih.gov/canvass), in collaboration with academic and industry researchers, for quantitative high-throughput screening (qHTS) across a diverse set of cell-based and biochemical assays. The pure (>85% purity by liquid chromatography/mass spectrometry [LC/MS]) Canvass library of 346 natural products were submitted by 45 academic laboratories and companies around the world. We collected pure natural products to circumvent deconvolution and structure elucidation due to time and resource limitations. The library was formatted into 1536-well plates and evaluated in 50 qHTS (in an 11-pnt concentration series) bioassays with broad scope of disease-relevant mechanisms. The resulting data set from 50 different assays was then systematically analyzed to identify overall trends and specific natural products with interesting biological activities. Reported herein are the results of each individual qHTS and their corresponding assay protocol. The Caspase-Glo (R) (Promega) is a homogeneous, luminescent assay that measures caspase activity. The detection substrate contains tetrapeptide sequence DEVD in an "add-mix-measure" format. The reagent generates a luminescent signal produced by a thermostable luciferase. The luminescence is proportional to the amount of caspase activity in the assay reaction. National Center for Advancing Translational Sciences (NCATS), Rockville, MD National Institute of Health (NIH), Bethesda, Maryland
# Cancer Cell Apoptosis Assay 1. In a 1536 well, white solid bottom tissue culture plates (Corning 7494), HEK293 cancer cells in DMEM + 10% FBS + 1% P/S media were dispensed in each well at a final concentration of 500 cells / well (5uL volume) using the Multidrop Combi (Thermo Fisher Scientific) dispenser. 2. Compounds were pin transferred (~23nL volume) via Wako Pin-tool (Wako Automation, Richmond VA) equipped with a 1536 pin head. The assay plates were treated with compounds in a concentration series with a final concentration range of […] to 103uM. 3. Doxorubicin was used as a control in a 16pnt titration (1mM; 1:2 dilution; 16-points; n = 2; column 3, rows 1 - 32) and was pin transferred via Wako Pin-tool equipped with a 1536 pin head. The final concentration range of doxorubicin is 0.1nM - 4uM. 4. The assay plates were incubated for 24 hours at 37 degrees C/5% CO2/95% Rh. 5. 3uL Caspase-Glo 3/7 (R) (Promega) detection reagent was then added to the assay plates (columns 2 - 48, rows 1 - 32) and incubated at room temperature, covered from light, for 15 min. 6. Luminescence signal was acquired via the ViewLux plate reader (PerkinElmer) using a clear filter, 20 second exposure and 2x binning settings.
row,Compound,outcome
1,COC1C(O)C(C)OC(OC2C(Oc3cccc4c(O)c5c(=O)oc6ccc(C)c7c(=O)oc(c34)c5c67)OC(C)C(O)C2O)C1O (stereo not drawn),inactive
2,COC1=C(C2=C(OC)C(=O)c3cc4c(c(O)c3C2=O)C(=O)O[C@H](C)C4)C(=O)c2c(cc3c(c2O)C(=O)O[C@H](C)C3)C1=O,inactive
3,CCCCC1CC[C@H]2CCCC(CCC)N12 (stereo partly drawn),inactive
4,C=CC(C)(C)[C@@]12C[C@H]3C(=O)N/C(=C/c4cnc[nH]4)C(=O)N3[C@@H]1Nc1ccccc12,inactive
5,C/C=C1/CN2CC[C@@]34c5ccccc5N(C)[C@@H]3[C@@H]2C[C@@H]1[C@H]4C(=O)OC,inactive
6,C/C=C/[C@@H]1[C@H]2C[C@@H](C)CC[C@@H]2C(C)=C[C@H]1C(=O)c1c(O)c(-c2ccc(O)cc2)c[nH]c1=O,inactive
7,CO[C@H]([C@@H](C)[C@H]1O[C@]1(C)C[C@H](C)/C=C/C=C(\C)[C@H]1O[C@@H](CC(=O)O)CC[C@@H]1C)[C@@H](C)O,inactive
8,CO[C@H]1[C@H](O[C@H]2CC[C@]3(C=O)[C@H]4CC[C@]5(C)[C@@H](C6=CC(=O)OC6)CC[C@]5(O)[C@@H]4CC[C@]3(O)C2)O[C@H](C)[C@H](O)[C@@H]1OC,inactive
9,C[C@]12CC(O)C3[C@@H](CCC4C[C@@H](O)CC[C@@]43CO)[C@@]1(O)CC[C@@H]2C1=CC(=O)OC1 (stereo partly drawn),inactive
10,CO[C@H]1C[C@H](O[C@H]2[C@@H](O)C[C@H](O[C@H]3CC[C@]4(C=O)[C@H]5CC[C@]6(C)C(C7=CC(=O)OC7)CC[C@]6(O)[C@@H]5CC[C@]4(O)C3)O[C@@H]2C)O[C@H](C)[C@H]1O[C@H]1C[C@@H](OC)[C@@H](O[C@@H]2O[C@H](CO)[C@@H](O)[C@H](O)[C@H]2O)[C@@H](C)O1 (stereo partly drawn),inactive
11,CC[C@@H]1CN2CCc3c([nH]c4cccc(OC)c34)[C@@H]2C[C@@H]1/C(=C\OC)C(=O)OC,inactive
12,C1=C2CCCN[C@H]2C2CC1[C@H]1CCCCN1C2 (stereo partly drawn),inactive
13,C[C@]12CC(O)C3[C@@H](CC[C@@H]4C[C@@H](O)CC[C@]34CO)[C@@]1(O)CC[C@@H]2C1=CC(=O)OC1 (stereo partly drawn),inactive
14,CCCC[C@@H](C)/C=C1/CN2CCC[C@H]2[C@@](C)(O)[C@@H]1O,inactive
15,CCCC[C@@H]1CC[C@H]2CCCC(CCCO)N12 (stereo partly drawn),inactive
16,C/C(=C\[C@H](C)C(=O)C[C@H](O)CC1CC(=O)NC(=O)C1)[C@@H]1OC(=O)/C=C/CC/C=C/C=C/[C@@H]1C,inactive
17,C=C(C)[C@H]1C(=O)c2c3c(cc4c5c(n1c24)[C@@]1(C)[C@@H](CC[C@H]2[C@](C)(/C=C/C=C(\C)C(=O)O)[C@@H](O)CC[C@@]21C)C5)C1=CC(C)(C)OC(C)(C)[C@H]1[C@@H]3O,inactive

row,Compound,outcome
1,O[C@H]1C=C[C@@]23CCN(Cc4cc5c(cc42)OCO5)[C@@H]3C1,inactive
2,CC[C@]12C=CCN3CC[C@]4(C(=C(C(=O)OC)C1)Nc1ccccc14)[C@@H]32,inactive
3,C=CC(C)(C)[C@@]12C[C@H]3C(=O)N/C(=C\c4cnc[nH]4)C(=O)N3[C@@H]1Nc1ccccc12,inactive
4,CC[C@H]1CN2CCc3c([nH]c4cccc(OC)c34)[C@@H]2C[C@@H]1/C(=C\OC)C(=O)OC,inactive
5,CO[C@@]12c3c(C)cc(O)c4c(=O)occ(c34)C(=O)[C@@H]1[C@]13COC(=O)c4c(O)cc(C)c(c41)C(=O)[C@H]2[C@@H]3OC(C)=O,inactive
6,C/C=C(\C)C(=O)O[C@@H]1[C@@H](O)[C@@H]2O[C@H]3[C@H](O[C@@H](CCCCC)CCCCCCC(=O)CCC(=O)OC[C@@H](O2)[C@H]1OC(=O)/C=C/c1ccccc1)O[C@H](C)[C@H](OC(C)=O)[C@@H]3O,inactive
7,c1ccc2nc3c(cc2c1)[nH]c1ccccc13,inactive
8,C=C[C@]12C=CCN3CC[C@@]4(c5ccccc5NC(=O)[C@@H]4C1)[C@@H]32,inactive
9,C=C[C@H]1CN2CCc3c([nH]c4cccc(OC)c34)[C@@H]2C[C@@H]1/C(=C\OC)C(=O)OC,inactive
10,C/C=C1/CN2CC[C@]34C(=C(C(=O)OC)[C@H]1C[C@H]23)Nc1ccccc14,inactive
11,CCC(=O)N[C@@H](C[C@H](C)C(Cl)(Cl)Cl)C(=O)N1C(=O)C=C(OC)[C@@H]1C[C@H](C)C(Cl)Cl,inactive
12,CC[C@H](C)[C@H]1NC(=O)[C@@H](NC(=O)C(C)[C@H](O)C(C)C)[C@@H](C)OC(=O)C2COC(=O)CNC(=O)/C=C\[C@]3(CO3)[C@@H](C)Oc3ccc(cc3)[C@H](NC1=O)C(=O)N(C)C(Cc1ccccc1)C(=O)NC(C(C)O)C(=O)N2 (stereo partly drawn) (X2-T[d(aIle)][X3][ξNMeF][ξT][ξS]; ester 1-C; linker 3-6 via G),inactive
13,C[N+](C)(C)CCc1c[nH]c2ccccc12,inactive
14,CO[C@@H](/C=C/CC/C=C/C(=O)O)[C@@H](O)[C@H](C)/C=C(\C)[C@H](O)[C@H](C)C(=O)CCCC1CC(=O)NC(=O)C1,inactive
15,CC[C@@H]1CN2CCC3(Nc4cccc(OC)c4C3=O)[C@@H]2C[C@@H]1/C(=C\OC)C(=O)OC (stereo partly drawn),inactive
16,C[C@]12CCC3[C@@H](CC[C@@H]4C[C@@H](O)CC[C@]34CO)[C@@]1(O)CC[C@@H]2C1=CC(=O)OC1 (stereo partly drawn),inactive
